Among the data in PubChem BioAssay (NCI) are growth inhibition values, retold here.

The panel holds about 79,000 compounds, 15% with a hit somewhere; the sample as a whole holds those more often. A number with no mark means an inactive call. The source made the active and inactive calls. No stated cut-off is given here; in the data, active means growth inhibition above about 70%; inactive means the rest.

The nature of the test: NCI Yeast Anticancer Drug Screen. Data for the sgs1 mgt1 strain (AID 161).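 Further: 0% = growth of cultures given vehicle only.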 The conditions noted are these: S. cerevisiae sgs1 mgt1 strain, stronger effect = higher value. The protocol: Growth inhibition of yeast strains with defined genetic alterations is measured as a screen for potential anti-cancer activity. Selected strains with alterations in DNA damage repair or cell cycle control were exposed to compounds and growth inhibition was measured relative to vehicle treated controls. The strain used in this assay is sgs1 mgt1

Where [1] appears, read: at 5.0 µM (retest, dose inferred, filed as 0.5).
[2] abbreviates: at 50.0 µM (retest, dose inferred, filed as 5.0).

Take `CC1=NN(c2cccc(Cl)c2)C(=O)C1`: the growth inhibition by setting is: under setting [1], -12%; under setting [2], 56%; (at 50.0 µM) 55.9%.
In the same order, the values of `NNc1c(F)c(F)cc(F)c1F` are 0%, 23% and 67.9%.
For `OC(COc1cccc2ccccc12)CN1CCOCC1` (configuration not stated), the growth inhibition is 43% under setting [1], 71% (active) under setting [2] and 46.5% (at 50.0 µM).
For `Cc1cccc2c(C(O)CBr)cc(-c3ccc(Cl)cc3)nc12` (configuration not stated), the growth inhibition is 3% under setting [1], 95% (active) under setting [2] and 95.7% (active) (at 50.0 µM).
In the same order, the values of `CO[C@H]1C[C@](C)(O)Cc2cc3c(c(O)c21)C(=O)c1c(O)cc2c(c1C3=O)O[C@@H]1O[C@@]2(C)[C@H](O)[C@@H](N(C)C)[C@@H]1O` are -16%, -1% and 14.3%.
As for `Nc1ccn(C2OC(CO)C3[O][Sn]([c]4ccccc4)([c]4ccccc4)[O]C32)c(=O)n1` (configuration not stated), the growth inhibition by setting is: under setting [1], -12%; under setting [2], 65%; (at 50.0 µM) 86.2% (active).
On the same counts, the results for `N#CN1C2CCC1CC(=O)C2` are -5%, -5% and 77.4% (active).
With `CC(CC(C)(C)[N+](C)(C)C)[N+](C)(C)C` (configuration not stated), the growth inhibition by setting is: under setting [1], 1%; under setting [2], 91% (active); (at 50.0 µM) 95.8% (active).
As for `CCCCOC(=O)N[C@H]1CCc2cc(OC)c(OC)c(OC)c2-c2ccc(SC)c(=O)cc21`, the growth inhibition runs as follows: under setting [1], 3%; under setting [2], -13%; (at 50.0 µM) 82.5% (active).
For `CCOC(=O)[C@H]1Nc2ccccc2C2c3ccccc3CC21` (some centres not stated), the growth inhibition is 25% under setting [1], 83% (active) under setting [2] and 91.4% (active) (at 50.0 µM).
Turning to `CC1CCN(CCC(=O)c2ccc(Cl)cc2)CC1`, the growth inhibition is 16% under setting [1], 50% under setting [2] and 75.5% (active) (at 50.0 µM).
Turning to `S=C(Nc1ccc(Cl)cc1)SC1CCCCC1`, the growth inhibition is 18% under setting [1], 79% (active) under setting [2] and 86.5% (active) (at 50.0 µM).
For the compound `O=C1CSC(/C=C/c2ccccc2)N1c1ccc(-c2ccc(-n3c(-c4ccccc4)nc4ccccc4c3=O)cc2)cc1` (configuration not stated), the growth inhibition under setting [1] was -1%, the growth inhibition under setting [2] was 5% and the growth inhibition (at 50.0 µM) was 87.2% (active).
On the same counts, the results for `Oc1c(Br)cc(Br)cc1C1CCCCC1` are -16%, 98% (active) and 91.8% (active).
